POLH inh – blocks human DNA polymerase eta activity. recombinant Pol eta, fluorescent DNA replication assay. Potency, µM (titrated, usually from 114 µM), for the others: at the top dose activity change, negative = inhibition, actives largely listed as inhibitors. 390,000 tested, 1.2% active. Q9Y253; also: % is scaled to controls: 0 for no effect and ±100 for the full control effect
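Pol eta at 10 nM preincubated with compounds 15 min at room temperature; reaction started with fluorescent substrate (50 nM final) and read kinetically at 0 and 10 min.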
POLB inh – blocks human DNA polymerase beta activity. P06746. Pol beta primer extension/strand displacement, fluorescence kinetic. Potency, µM (highest dose often 114 µM), for inactives: top-dose activity change, negative = inhibition, actives largely listed as inhibitors. 340,000 tested, 1.3% active. AID 485314; also: % is scaled to controls: 0 for no effect and ±100 for the full control effect
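Homogeneous kinetic assay of primer extension and strand displacement by 10 nM Pol beta, preincubated 15 min at room temperature with compound before 50 nM substrate (final) was added. Read at 0 and 10 min; four-parameter Hill fit.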
POLK inh – inhibitors of human DNA polymerase kappa; 400,000 tested, 0.53% active; Q9UBT6; Potency, µM (highest dose often 107 µM), for the others: at the top dose activity, negative = inhibition, hits mostly inhibitors; purified Pol kappa, fluorescent DNA synthesis assay, 10 min; AID 588579; also: % is scaled to controls: 0 for no effect and ±100 for the full control effect
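First, compounds were pin-transferred onto 10 nM Pol kappa. After 15 min at room temperature, substrate was added to 50 nM final. Fluorescence was then measured kinetically at 0 and 10 min.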
Pol iota inh – DNA polymerase iota (human) inhibition | 390,000 tested, 1% active | AID 588590 | Potency, µM (series often up to 115 µM), inactives show at the top dose activity, negative = inhibition, hits mostly inhibitors | Q9UNA4 | Pol iota fluorescent replication assay, 10 min
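Fluorescent replication assay read twice, at 0 min and 10 min after adding 50 nM (final) substrate. Enzyme (10 nM) and compounds were first incubated 15 min at room temperature; enzyme-free buffer wells were negative controls.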
TDP1 block – TDP1 (human) enzyme inhibition; Potency, µM (titrated, usually from 130 µM), for inactives: at the highest dose activity change, negative = inhibition, actives largely listed as inhibitors; 350,000 tested, 0.28% active; recombinant TDP1, AlphaScreen DNA substrate cleavage; also: % is scaled to controls: 0 for no effect and ±100 for the full control effect; nearly all actives have a fitted effect of over 40% in size
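Tdp1 1 nM final; 15 min RT w/ cpd; substrate 15 nM, 5 min; beads 10 ug/ml, 10 min; AlphaScreen read. Neg ctrl: no enzyme.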
Numbers without * were called inactive; ? = inconclusive; · = not tested or not shown; [ ] = remark or other dose. Only some compounds are listed: those with a hit (about 2.4% of all), similar ones and a draw of the others. Calls follow the shape of the dose curve; as a rule, active = well fitted curve in the direction sought with a large enough effect; inconclusive = small, poorly fitted or top-dose-only effect, or another doubt; inactive = no such curve, though single readings can be large; an effect the other way counts as inactive or inconclusive. Potency is read from the fitted curve at half-maximal effect.

SMILES	POLH inh	POLB inh	POLK inh	Pol iota inh	TDP1 block
Cc1cc(C)c(O)c(-c2cc(C(=O)Nc3cccnc3)[nH]n2)c1	-15%	56µM*	-11%	?	5%
O=C(Cc1nnc(CNC(=O)c2ccccc2)o1)Nc1cc(C(F)(F)F)ccc1Cl	·	·	·	·	0%
COC(=O)c1ccc(-n2c(C)cc(C(=O)CCl)c2C)cc1	?	-11%	-5%	13µM*	8%
COc1ccccc1CCNC(=O)Cn1ccc2cc(S(=O)(=O)N3CCCC3)ccc21	-7%	3%	-12%	25%	0%
CCOC(=O)/C=C1\SCC(=O)N1CC(=O)c1ccc[nH]1	?	20µM*	?	?	-10%
Cc1ccc(S(=O)(=O)c2cn(CC(=O)Nc3ccc4c(c3)OCO4)c3ccc(F)cc3c2=O)cc1	-9%	14%	-4%	34%	-1%
O=C(COC(=O)CC1CCCC1)Nc1cc2c(cc1Cl)C(=O)c1ccccc1C2=O	?	40µM*	-21%	-15%	?
Cc1cc(/C=C2/C(=N)N3C(=NC2=O)SN=C3S(C)(=O)=O)c(C)n1-c1ccccc1F	79µM*	5%	-13%	?	9%
c1coc(CNc2ncnc3sc4c(c23)CCCCC4)c1	4%	-25%	-5%	3%	6%
Cc1ccc(C(=O)C[n+]2cccc3cccc(O)c32)cc1	·	·	-6%	35%	·
COc1ccccc1NC(=O)CSc1nc2ncccc2[nH]1	-8%	35µM*	-7%	28%	1%
COc1ccc([C@]23Cc4c(ccc5ccccc45)C(O2)C2=C(CC4(CCCCC4)OC2=O)O3)cc1	·	9%[22.9 µM]	·	·	·
N#CC(C#N)=C1C=C2C=C(N3CCCCC3)CCC2CC1 (stereo not drawn)	79µM*	50µM*	-7%	?	8%
CN(C)N1C(=O)/C(=C/c2ccco2)SC1=Nc1ccccc1	-3%	·	-19%	?	·
Cc1cc(C(=O)CSc2nnc(-c3ccco3)o2)c(C)n1C	-6%	·	?	35µM*	4%
CCOc1ccc(N2CSC3=C(C#N)C(c4ccco4)CC(=O)N3C2)cc1 (stereo not drawn)	1%	25µM*	0%	13%	·
COc1cccc([C@@H]2Oc3ccc(Br)cc3C[C@H]2OC(=O)N[C@H]2CCCc3ccccc32)c1	·	·	·	·	6%
Cc1c2cnn(CC(=O)N3CCCCC3)c(=O)c2c(C)n1Cc1ccc(Cl)cc1	11%	-11%	-7%	16%	-5%
Cc1oc(-c2ccccc2Cl)nc1CSCC(=O)N1CCCC1	11%	79µM*	-12%	26%	3%
Cc1sc2nc(CSC(C)C(=O)Nc3cc(S(C)(=O)=O)ccc3Cl)[nH]c(=O)c2c1C (stereo not drawn)	32µM*	·	?	?	-16%
COc1cc2ccccc2cc1C(=O)Nc1ccc(O)cc1	-3%	22µM*	-6%	66%	-4%
C/C=C/c1ccc(OCC(=O)Nc2cc(OC)c(OC)c(OC)c2)c(OC)c1	-15%	-29%	-5%	39%	8%
O=C(C[n+]1ccccc1Cl)c1ccc(F)cc1	·	·	-5%	-4%	·

Screening data (PubChem BioAssay)
